Where a name gives a salt, the structure may show the parent alone. ± gives the uncertainty stated by the source.
Tested on: Candida albicans SNY425 biofilm
Assay: biofilm OD600 with compound plus antifungal (OD600 (absorbance)); higher = more biofilm remaining
[1] = assay detail: disruption of 24-h mature biofilm (compound + antifungal for a second 24 h)
[2] = assay detail: sustained inhibition (compound + antifungal during 90-min adherence and 24-h growth)

| Structure (SMILES) | biofilm OD600 [1] | biofilm OD600 [2] |
| --- | --- | --- |
| CC(C)CC(=O)N[C@H](C(=O)N[C@H](C(=O)N[C@@H](CC(C)C)[C@@H](O)CC(=O)N[C@@H](C)C(=O)N[C@@H](CC(C)C)[C@@H](O)CC(=O)O)C(C)C)C(C)C [Pepstatin A] + OC(Cn1cncn1)(Cn1cncn1)c1ccc(F)cc1F [fluconazole] (first compound 12.5 µM) | 0.255 ± 0.007 | 0.144 ± 0.0099 |
| C[C@]1(Cn2ccnn2)[C@H](C(=O)O)N2C(=O)C[C@H]2S1(=O)=O [Tazobactam] + CC[C@H](C)C[C@H](C)CCCCCCCCC(=O)N[C@H]1C[C@@H](O)[C@@H](NCCN)NC(=O)[C@@H]2[C@@H](O)CCN2C(=O)[C@H]([C@H](O)CCN)NC(=O)[C@H]([C@H](O)[C@@H](O)c2ccc(O)cc2)NC(=O)[C@@H]2C[C@@H](O)CN2C(=O)[C@H]([C@@H](C)O)NC1=O [caspofungin] (first compound 12.5 µM) | 0.275 ± 0.014 | 0.181 ± 0.0097 |
| CCCCCCCCCC(=O)N[C@@H](CCCN=C(N)N)C(=O)N[C@H](C(=O)N[C@@H](CCCCN)C(=O)N[C@@H](CCCN=C(N)N)C(=O)CCl)C(C)C + C[C@@H]1[C@H](O)[C@@H](C)/C=C/C=C/C=C/C=C/C=C/C=C/C=C/[C@H](O[C@@H]2O[C@H](C)[C@@H](O)[C@H](N)[C@@H]2O)C[C@@H]2O[C@](O)(C[C@@H](O)C[C@@H](O)[C@H](O)CC[C@@H](O)C[C@@H](O)CC(=O)O[C@H]1C)C[C@H](O)[C@H]2C(=O)O [amphotericin B] (first compound 4 µM) | 0.261 ± 0.0041 | 0.188 ± 0.0044 |
| CC(C)C[C@H](NC(=O)[C@H]1O[C@@H]1C(=O)O)C(=O)NCCCCN=C(N)N + CC[C@H](C)C[C@H](C)CCCCCCCCC(=O)N[C@H]1C[C@@H](O)[C@@H](NCCN)NC(=O)[C@@H]2[C@@H](O)CCN2C(=O)[C@H]([C@H](O)CCN)NC(=O)[C@H]([C@H](O)[C@@H](O)c2ccc(O)cc2)NC(=O)[C@@H]2C[C@@H](O)CN2C(=O)[C@H]([C@@H](C)O)NC1=O [caspofungin] (first compound 12.5 µM) | 0.261 ± 0.01 | 0.18 ± 0.008 |
| CCCCC[C@H](CC(=O)NO)C(=O)N[C@H](C(=O)N1CCC[C@H]1CO)C(C)C [Actinonin] + OC(Cn1cncn1)(Cn1cncn1)c1ccc(F)cc1F [fluconazole] (first compound 12.5 µM) | 0.267 ± 0.0099 | 0.145 ± 0.0085 |
| COC(=O)N[C@H](C(=O)N[C@@H](Cc1ccccc1)[C@@H](O)CN(Cc1ccc(-c2ccccn2)cc1)NC(=O)[C@@H](NC(=O)OC)C(C)(C)C)C(C)(C)C [atazanavir] + CC[C@H](C)C[C@H](C)CCCCCCCCC(=O)N[C@H]1C[C@@H](O)[C@@H](NCCN)NC(=O)[C@@H]2[C@@H](O)CCN2C(=O)[C@H]([C@H](O)CCN)NC(=O)[C@H]([C@H](O)[C@@H](O)c2ccc(O)cc2)NC(=O)[C@@H]2C[C@@H](O)CN2C(=O)[C@H]([C@@H](C)O)NC1=O [caspofungin] (first compound 12.5 µM) | 0.203 ± 0.0059 | 0.201 ± 0.013 |
| O=C(NCCCCN1CCOCC1)c1cc2ccccc2o1 + OC(Cn1cncn1)(Cn1cncn1)c1ccc(F)cc1F [fluconazole] (first compound 12.5 µM) | 0.258 ± 0.0098 | 0.158 ± 0.008 |
| CCCCCCCCCC(=O)N[C@@H](CCCN=C(N)N)C(=O)N[C@H](C(=O)N[C@@H](CCCCN)C(=O)N[C@@H](CCCN=C(N)N)C(=O)CCl)C(C)C + CC[C@H](C)C[C@H](C)CCCCCCCCC(=O)N[C@H]1C[C@@H](O)[C@@H](NCCN)NC(=O)[C@@H]2[C@@H](O)CCN2C(=O)[C@H]([C@H](O)CCN)NC(=O)[C@H]([C@H](O)[C@@H](O)c2ccc(O)cc2)NC(=O)[C@@H]2C[C@@H](O)CN2C(=O)[C@H]([C@@H](C)O)NC1=O [caspofungin] (first compound 4 µM) | 0.18 ± 0.013 | 0.141 ± 0.018 |
| CCCC[C@@H](C=O)NC(=O)OC(C)(C)C + C[C@@H]1[C@H](O)[C@@H](C)/C=C/C=C/C=C/C=C/C=C/C=C/C=C/[C@H](O[C@@H]2O[C@H](C)[C@@H](O)[C@H](N)[C@@H]2O)C[C@@H]2O[C@](O)(C[C@@H](O)C[C@@H](O)[C@H](O)CC[C@@H](O)C[C@@H](O)CC(=O)O[C@H]1C)C[C@H](O)[C@H]2C(=O)O [amphotericin B] (first compound 12.5 µM) | 0.259 ± 0.011 | 0.188 ± 0.0076 |
| CSCCC(C=O)NC(=O)C(CC(C)C)NC(=O)[C@H](CC(C)C)NC(C)=O (stereo partly drawn) [Calpain Inhibitor II (ALLM)] + C[C@@H]1[C@H](O)[C@@H](C)/C=C/C=C/C=C/C=C/C=C/C=C/C=C/[C@H](O[C@@H]2O[C@H](C)[C@@H](O)[C@H](N)[C@@H]2O)C[C@@H]2O[C@](O)(C[C@@H](O)C[C@@H](O)[C@H](O)CC[C@@H](O)C[C@@H](O)CC(=O)O[C@H]1C)C[C@H](O)[C@H]2C(=O)O [amphotericin B] (first compound 12.5 µM) | 0.247 ± 0.0052 | 0.193 ± 0.0094 |
| CC(C)(C)NC(=O)[C@@H]1CN(Cc2cccnc2)CCN1C[C@@H](O)C[C@@H](Cc1ccccc1)C(=O)N[C@H]1c2ccccc2C[C@H]1O [indinavir] + CC[C@H](C)C[C@H](C)CCCCCCCCC(=O)N[C@H]1C[C@@H](O)[C@@H](NCCN)NC(=O)[C@@H]2[C@@H](O)CCN2C(=O)[C@H]([C@H](O)CCN)NC(=O)[C@H]([C@H](O)[C@@H](O)c2ccc(O)cc2)NC(=O)[C@@H]2C[C@@H](O)CN2C(=O)[C@H]([C@@H](C)O)NC1=O [caspofungin] (first compound 12.5 µM) | 0.227 ± 0.0078 | 0.207 ± 0.011 |
| CCOC(=O)c1ccc(OC(=O)CCCCCNC(=N)N)cc1 [Gabexate mesylate] + OC(Cn1cncn1)(Cn1cncn1)c1ccc(F)cc1F [fluconazole] (first compound 12.5 µM) | 0.267 ± 0.013 | 0.116 ± 0.0062 |
| N[C@H](C(=O)O)[C@@H]1CC(Cl)=NO1 [Acivicin] + C[C@@H]1[C@H](O)[C@@H](C)/C=C/C=C/C=C/C=C/C=C/C=C/C=C/[C@H](O[C@@H]2O[C@H](C)[C@@H](O)[C@H](N)[C@@H]2O)C[C@@H]2O[C@](O)(C[C@@H](O)C[C@@H](O)[C@H](O)CC[C@@H](O)C[C@@H](O)CC(=O)O[C@H]1C)C[C@H](O)[C@H]2C(=O)O [amphotericin B] (first compound 4 µM) | 0.31 ± 0.0054 | 0.181 ± 0.006 |
| CC(C)C[C@H](NP(=O)(O)O[C@@H]1O[C@@H](C)[C@H](O)[C@@H](O)[C@H]1O)C(=O)N[C@@H](Cc1c[nH]c2ccccc12)C(=O)O [Phosphoramidon] + C[C@@H]1[C@H](O)[C@@H](C)/C=C/C=C/C=C/C=C/C=C/C=C/C=C/[C@H](O[C@@H]2O[C@H](C)[C@@H](O)[C@H](N)[C@@H]2O)C[C@@H]2O[C@](O)(C[C@@H](O)C[C@@H](O)[C@H](O)CC[C@@H](O)C[C@@H](O)CC(=O)O[C@H]1C)C[C@H](O)[C@H]2C(=O)O [amphotericin B] (first compound 12.5 µM) | 0.28 ± 0.0089 | 0.211 ± 0.0094 |
| NCC1CCC(C(=O)N[C@@H](Cc2ccccc2)C(=O)Nc2ccc(CC(=O)O)cc2)CC1 (stereo partly drawn) + OC(Cn1cncn1)(Cn1cncn1)c1ccc(F)cc1F [fluconazole] (first compound 12.5 µM) | 0.251 ± 0.0096 | 0.13 ± 0.018 |
| C[C@]1(Cn2ccnn2)[C@H](C(=O)O)N2C(=O)C[C@H]2S1(=O)=O [Tazobactam] + OC(Cn1cncn1)(Cn1cncn1)c1ccc(F)cc1F [fluconazole] (first compound 12.5 µM) | 0.283 ± 0.011 | 0.12 ± 0.0072 |
| CC(C)CN(C[C@@H](O)[C@H](Cc1ccccc1)NC(=O)O[C@H]1CCOC1)S(=O)(=O)c1ccc(N)cc1 [amprenavir] + CC[C@H](C)C[C@H](C)CCCCCCCCC(=O)N[C@H]1C[C@@H](O)[C@@H](NCCN)NC(=O)[C@@H]2[C@@H](O)CCN2C(=O)[C@H]([C@H](O)CCN)NC(=O)[C@H]([C@H](O)[C@@H](O)c2ccc(O)cc2)NC(=O)[C@@H]2C[C@@H](O)CN2C(=O)[C@H]([C@@H](C)O)NC1=O [caspofungin] (first compound 12.5 µM) | 0.271 ± 0.014 | 0.201 ± 0.013 |
| CC(C)c1nc(CN(C)C(=O)N[C@H](C(=O)N[C@@H](Cc2ccccc2)C[C@H](O)[C@H](Cc2ccccc2)NC(=O)OCc2cncs2)C(C)C)cs1 [ritonavir] + CC[C@H](C)C[C@H](C)CCCCCCCCC(=O)N[C@H]1C[C@@H](O)[C@@H](NCCN)NC(=O)[C@@H]2[C@@H](O)CCN2C(=O)[C@H]([C@H](O)CCN)NC(=O)[C@H]([C@H](O)[C@@H](O)c2ccc(O)cc2)NC(=O)[C@@H]2C[C@@H](O)CN2C(=O)[C@H]([C@@H](C)O)NC1=O [caspofungin] (first compound 12.5 µM) | 0.159 ± 0.0069 | 0.12 ± 0.009 |
| O=C(O[C@@H]1Cc2c(O)cc(O)cc2O[C@@H]1c1cc(O)c(O)c(O)c1)c1cc(O)c(O)c(O)c1 [Epigallocatechin gallate] + C[C@@H]1[C@H](O)[C@@H](C)/C=C/C=C/C=C/C=C/C=C/C=C/C=C/[C@H](O[C@@H]2O[C@H](C)[C@@H](O)[C@H](N)[C@@H]2O)C[C@@H]2O[C@](O)(C[C@@H](O)C[C@@H](O)[C@H](O)CC[C@@H](O)C[C@@H](O)CC(=O)O[C@H]1C)C[C@H](O)[C@H]2C(=O)O [amphotericin B] (first compound 12.5 µM) | 0.27 ± 0.017 | 0.231 ± 0.014 |
